PINK1 expr mod – modulators of PINK1 expression; AID 624263; PINK1 immunofluorescence, high-content cytometry, 24 h; 0.2% of 410,000 active; Potency, µM (series often up to 76.6 µM), without a hit: top-dose activation (PINK1 increase), most hits filed as activators; active = well fitted activation curve with a large enough effect; inconclusive = small, poorly fitted or top-dose-only effect; cell line not stated here; note: potency is the fitted concentration of half-maximal effect; % of control where 0% means no effect; nearly all actives have a fitted effect of over 65% in size
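PINK1 protein, normally rapidly degraded, was detected by immunofluorescence after 24 hour compound treatment of a stable cell line. Titration data (5 concentrations) came from laser-scanning cytometry, with CCCP-treated wells as controls.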
Epigenetic derep – derepresses silenced GFP reporter in murine cells. murine LDR cells, GFP reporter derepression, 30 h. Potency, µM (doses to about 53.9 µM), inactives show top-dose GFP activation, usual class: activators. 0.2% of 280,000 active. AID 1865; note: potency is the fitted concentration of half-maximal effect; % of control where 0% means no effect; nearly all actives have a fitted effect of over 60% in size
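Readout is the number of GFP-expressing murine LDR cells, counted by cytometry following washing. Cells were treated with compound for 30 h at 37 C; the stably integrated CMV-GFP locus is normally silent.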
IL-2 act – activators of IL-2; activation, % (series mostly up to about 46 µM); IL-2 activation reporter assay, cell-based qHTS; stimulated with anti-CD3/CD4/CD28 beads; in transgenic mouse T cells; AID 652025; 0.065% of 360,000 active; in the data active = activation above about 50%; inconclusive = mostly about 30% to 49%; note: 0% is about no effect
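Readout is EGFP and DsRed signal by fluorescent plate cytometry after 18 h at 37 degrees C. Transgenic mouse T cells (750/well) received compound for 60 min before bead stimulation (anti-CD3, anti-CD4, anti-CD28); memory T cells served as non-tolerant control.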
B2AR arrestin – beta2AR (human) beta-arrestin recruitment activity; beta-arrestin recruitment to beta2AR, cell-based reporter; P07550; Potency, µM (top dose mostly 46.1 µM), inactives show top-dose activation, usual class: activators; AID 492947; 0.02% of 330,000 active;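 note: potency is the fitted concentration of half-maximal effect; 0% = DMSO controls and full agonism = EC100 isoproterenol or metaproterenol; nearly all actives have a fitted effect of over 65% in size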
Target sequence (P07550 whole entry, looked up): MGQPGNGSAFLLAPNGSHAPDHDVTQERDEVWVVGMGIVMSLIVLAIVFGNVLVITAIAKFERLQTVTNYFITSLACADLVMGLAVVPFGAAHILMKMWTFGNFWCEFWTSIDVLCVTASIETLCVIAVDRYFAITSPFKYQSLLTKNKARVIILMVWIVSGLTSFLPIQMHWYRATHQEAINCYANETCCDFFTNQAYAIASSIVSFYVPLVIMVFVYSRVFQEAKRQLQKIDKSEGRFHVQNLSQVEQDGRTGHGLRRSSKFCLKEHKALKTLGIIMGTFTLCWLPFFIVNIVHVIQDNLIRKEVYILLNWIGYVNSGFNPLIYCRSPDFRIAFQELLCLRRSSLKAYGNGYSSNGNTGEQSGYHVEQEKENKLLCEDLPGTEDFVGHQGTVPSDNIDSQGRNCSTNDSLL
PKM2 act – increases activity of human pyruvate kinase M2. P14618. purified PKM2, Kinase-Glo ATP luminescence, activation; response scale: 0% is enzyme alone, no compound. Potency, µM (top dose mostly 57.5 µM), for the others: at the highest dose activation, usual class: activators. 0.34% of 260,000 active. AID 1631; note: potency is the fitted concentration of half-maximal effect; % is set by controls: 0 for no effect and ±100 for the full control effect; nearly all actives have a fitted effect of over 55% in size
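Purified hPK-M2 (>95% pure) converted ADP (0.1 mM final) to ATP with 0.5 mM PEP in 50 mM imidazole pH7.2, KCl, MgCl2, Tween 20, BSA; 1 h at room temperature. ATP detected by Kinase-Glo luminescence.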
Parental c127i – changes parental c127i cell counts in epigenetic modulator counter-screen | shares compounds with Epigenetic derep | mouse c127i parental cells, fluorescent cell count, 30 h | Potency, µM, inactives show top-dose fluorescent cell count, usual class: activators | 20% of 60 active
HCC4017 tox – HCC4017 cytotoxicity of epigenetic modulator hits. AID 493071. 30% of 45 active. shares compounds with Epigenetic derep. HCC4017 NSCLC viability, CellTiter-Glo ATP luminescence, 72 h. Potency, µM (doses to about 46.1 µM), inactives show top-dose activity change, negative = cytotoxicity, actives largely listed as cytotoxic
H358 tox – H358 cytotoxicity of epigenetic modulator hits. shares compounds with Epigenetic derep. H358 NSCLC viability, ATP luminescence, 72 h. Potency, µM (top dose mostly 46.1 µM), without a hit: at the top dose activity change, negative = viability loss, usual class: cytotoxic. 30% of 45 active
The depositor's hits bear a star. A selection: hits, their analogues and other compounds. The true share with any hit is near 0.58%. Unless noted, calls come from the whole dose curve; as a rule, active = well fitted curve in the direction sought with a large enough effect; inconclusive = small, poorly fitted or top-dose-only effect, or another doubt; inactive = no such curve, though single readings can be large; an effect the other way counts as inactive or inconclusive.

Screening CCC(=O)N1CCN(c2ccc(NC(=O)c3ccc([N+](=O)[O-])o3)cc2Cl)CC1 returned PINK1 expr mod -1%, Epigenetic derep inconclusive, IL-2 act -7, B2AR arrestin 0%, PKM2 act -1%, Parental c127i 4%, HCC4017 tox 2.8µM* and H358 tox 1.4µM*.
For CN1CCCN(C(=O)[C@@H]2C[C@@H](Sc3nc4ccccc4[nH]3)CN2Cc2ccc(OC(F)(F)F)cc2)CC1 the results were PINK1 expr mod 0%.
`O=C(CCc1c[nH]c2ccccc12)N1CCC(n2c(C3CCCO3)nc3cc(C(F)(F)F)ccc32)CC1` (centres undefined) gave PINK1 expr mod 2%.
`COc1ccc2c(C)nc(Nc3nc(-c4ccccc4)cc(=O)[nH]3)nc2c1` gave PINK1 expr mod 5%, Epigenetic derep 3.5µM*, IL-2 act -4, B2AR arrestin 0%, PKM2 act 13%, Parental c127i 6%, HCC4017 tox 8.9µM* and H358 tox 4.4µM*.
For Oc1c(N=Nc2ccccn2)ccc2ccccc12 the results were PINK1 expr mod -2%, Epigenetic derep 10µM*, IL-2 act 0, B2AR arrestin 0%, PKM2 act -43%, Parental c127i 2%, HCC4017 tox 2µM* and H358 tox 1.3µM*.
Cc1ccc2nc(/C(C#N)=C\c3cc(C)n(-c4cccc([N+](=O)[O-])c4)c3C)[nH]c2c1 was read as PINK1 expr mod inconclusive, Epigenetic derep 2%, IL-2 act 3, B2AR arrestin 0% and PKM2 act -4%.
Cc1nc(CSc2nsc(/C=C/N(C)C)c2C#N)cs1 was read as PINK1 expr mod 0%, Epigenetic derep 6.3µM*, IL-2 act 1, B2AR arrestin 0%, PKM2 act inconclusive and Parental c127i 10%.
Screening Cc1sc2ncnc(N/N=C/c3cccc(O)c3)c2c1C returned PINK1 expr mod -1%, Epigenetic derep 0%, IL-2 act -5, B2AR arrestin -1% and PKM2 act -1%.
Screening CO[C@H]1[C@H](NC(=O)c2ccco2)c2ccccc2C12CCN(Cc1ccc3cccc(F)c3n1)CC2 returned PINK1 expr mod 2%.
Screening N#CC1=C(N)n2c(s/c(=C\c3cccs3)c2=O)=C(C#N)C1c1cccs1 (centres undefined) returned PINK1 expr mod inconclusive, Epigenetic derep 10µM*, IL-2 act 2, B2AR arrestin 0%, PKM2 act 0% and Parental c127i 14µM*.
`COc1cc(-c2cc(C)c3cccc(OC)c3n2)cc2c1OCCN(C(=O)CCn1ccc(C)n1)C2` gave PINK1 expr mod 0%.
`CN(C)S(=O)(=O)c1cccc(NC(=S)N/N=C/c2ccco2)c1` gave PINK1 expr mod 1%, Epigenetic derep 3.5µM*, IL-2 act 0, B2AR arrestin inconclusive, PKM2 act 1%, Parental c127i 6%, HCC4017 tox -1% and H358 tox -3%.
Screening Cc1cc(N2CCN(c3ccc(C(F)(F)F)cc3[N+](=O)[O-])CC2)c2ccccc2n1 returned PINK1 expr mod 23%, IL-2 act -1, B2AR arrestin 0% and PKM2 act -1%.
For CCOc1ccc(NC(=O)c2nc(S(=O)(=O)Cc3ccccc3F)ncc2Cl)cc1 the results were PINK1 expr mod -2%, Epigenetic derep inconclusive, Parental c127i 0%, HCC4017 tox 7.1µM* and H358 tox 7.9µM*.
`CC(=O)NCCc1nc2cc(NS(=O)(=O)c3ccc(Cl)cc3)ccc2n1C` gave PINK1 expr mod 2%, IL-2 act -1, B2AR arrestin 0% and PKM2 act -1%.
`Cc1cc(N2CCN(c3ccc([N+](=O)[O-])c4cccnc34)CC2)c2ccccc2n1` gave PINK1 expr mod inconclusive, Epigenetic derep 7.1µM*, IL-2 act -2, B2AR arrestin 0%, PKM2 act -8% and Parental c127i 14µM*.

Screening data as filed in PubChem.
